# Measurements from PubChem BioAssay (NCI).
# This is part of a sample that, as a whole, favours compounds with a hit. Of some 83,000 tested, about 20% had one in any assay.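 Treatment: one concentration, 48 hours, 96-well format. Scoring: percent growth, with anything below 10 considered active.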 Unmarked numbers belong to inactive results. Calls of active or inactive are those of the source.
# System: SNB-75 CNS
# Assay: NCI-60 one-dose screen, 48 h (100 = growth as untreated, 0 = no growth, -100 = all killed)
# Settings: 10 µM
row,Structure (SMILES),growth
1,COC(=O)C1OC1c1cc([N+](=O)[O-])ccc1OC (stereo unspecified),90.6%
2,O=c1cn[nH]c2ccc(Br)cc12,96.2%
3,COc1cc(CNC(=O)C2CSC3(C)c4ccccc4C(=O)N23)cc(OC)c1OC (stereo unspecified),97.5%
4,O=C1/C=C/[C@@H](O)[C@@H]2C[C@@H](O)C[C@H]2/C=C/CCC[C@H](C(F)(F)F)O1,39.1%
5,O=C1CCn2c1c(O)c1ccccc1c2=O,86.6%
6,COc1ccc(/C(=N\N)C(=O)c2ccccc2)cc1 (tested in a mixture with another compound),93.2%
7,O=C(CCl)Nc1ccc(Cc2ccc(NC(=O)CCl)cc2)cc1,61.1%
8,CCOC(=O)C1=CSC2=NC3=C(CCC/C3=C\c3cc(OC)c(OC)c(OC)c3)C(c3cc(OC)c(OC)c(OC)c3)N12 (stereo unspecified),39.1%
9,C=CCSC(CC)(CC)C(=O)NC,89.5%
10,CCN(CCCNc1cc2c(c(N)c1S(=O)(=O)O)C(=O)c1ccccc1C2=O)c1ccccc1,88.3%
11,Cc1ccc(S(=O)(=O)N/N=C2\CCCc3ccccc32)cc1,92.4%
12,COc1cc(-c2nn(-c3cccc(NC(=O)CCNc4ccc(N5CCOCC5)cc4)c3)cc2-c2ccncc2)ccc1Cl,40.1%
13,COc1cc2c(cc1NC(=O)C(Cl)Cl)-c1ccc(NC(=O)C(Cl)Cl)cc1C2,-29.6% (active)
14,OCC1OC2C(NC(=S)N2c2ccccc2)C(O)C1O (stereo unspecified),99.6%
15,Cc1cc(O)ccc1C1=NN(c2ccc(S(C)(=O)=O)cc2)C(=O)CC1,75.2%
16,Cc1c(Cl)cccc1NC(=O)CN1CCOCC1,88.9%
17,O=C1c2ccccc2C(=O)c2c1ccc(C(Br)Br)c2Cl,91.4%
18,CC[C@@H](C(=O)[C@@H](C)[C@@H](O)[C@H](C)[C@@H]1O[C@@H]([C@@H](CC)C(=O)N(CC)CC)CC[C@@H]1C)C1O[C@]2(C=CC(=O)[C@]3(CC[C@@](C)([C@H]4CC[C@](O)(CC)[C@H](C)O4)O3)O2)[C@H](C)C[C@@H]1C (stereo partly specified),30.2%
19,COc1cc(C(=O)n2nc(-c3cc(OC)c(OC)c(OC)c3)nc2N)cc(OC)c1OC,81.9%
20,COc1ccc(C(=O)N2C=Cc3ccccc3C2C#N)cc1 (stereo unspecified),94.1%
21,COc1ccc(-c2nn(-c3cccc(Cl)c3)cc2-c2cc(-c3ccccc3)[nH]c(=O)c2C#N)cc1,38.4%
22,CCOC(=O)C1C(C(=O)OCC)C2C(=O)C3C(C(=O)OCC)C(C(=O)OCC)C3C(=O)C12 (stereo unspecified),99.9%
23,CC1=CC2C(C(O)CC3(C)C2CC(C)C32OCOC23COCO3)C2(C)C/C(=C/O)C(=O)C=C12 (stereo unspecified),100%
24,CCN(CC)CCOc1cccc2c1C(=O)c1ccccc1C2=O,86.4%
25,Cc1c2cnccc2c(C)c2c1oc1ccccc12,106%
26,O=C(Nc1ccc(NS(=O)(=O)c2ccc(F)cc2)cc1)C12CC3CC(CC(C3)C1)C2,90%
